Screens deposited in PubChem BioAssay by several laboratories.
Most compounds without a hit are left out; they make up all but 2.8% or so of the library.
Peg3 prom inh – reduces Peg3 promoter-driven luciferase expression in HeLa. inhibition, % at 20 µM. HeLa PEG-Prom luciferase reporter, luminescence, overnight. 360,000 tested, 1.7% active;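 active = inhibition of at least 50% at 20 µM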
KKLEB cytotox – reduces viability of KKLEB cystic fibrosis airway cells; AID 602141; 360,000 tested, 0.36% active; activity change (cytotoxicity), % at 5 µM; KKLEB CF airway cells viability, ATPlite luminescence, overnight; active compounds read low; cells stimulated with P. aeruginosa culture filtrate;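 active = corrected activity change at or below -50% at 5 µM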
TRPM1 prom inh – inhibitors of MITF-driven TRPM1 promoter in melanoma cells; SK-MEL-5 TRPM1 promoter luciferase, 24 h; 330,000 tested, 0.83% active; inhibition, % at 12.5 µM;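 active = mean inhibition across replicates of 60% or more, whatever share of single replicates reaches that level; inconclusive = some that reach 60%, reason not given; inactive = mean inhibition across replicates below 60%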
Shn3 3UTR inh – Schnurri-3 reporter inhibition in Clone20 osteoblasts; Clone20 osteoblast Shn3 3'UTR firefly luciferase, 24 h; inhibition, % at 12.5 µM; 360,000 tested, 0.52% active;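 active = mean inhibition of at least 75% with every replicate also reaching 75%; inconclusive = mean inhibition at least 75% but some replicate below; inactive = mean inhibition below 75%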;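 note: 0% = median of neutral control wells and 100% = pilot-screen positive control compound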
CF NFkB block – blocks PAF-induced NF-kB reporter in cystic fibrosis cells; KKLEB NF-kB-GFP reporter, GFP fluorescence overnight; inhibition, % at 5 µM; 360,000 tested, 0.86% active; AID 588850;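 active = at least 50% inhibition at 5 µM, scaled per plate between neutral and stimulator controls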;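 note: PAF is a Pseudomonas aeruginosa culture filtrate used as stimulus; plate controls were PAF-stimulated DMSO wells for no effect and unstimulated DMSO wells for full effect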
HIF-2a block – HIF-2a inhibition. inhibition, % at 18.8 µM. 360,000 tested, 0.72% active. 786-0 RCC cells HIF-2a reporter, luciferase luminescence, overnight;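 active = inhibition of the luminescence signal of 40% or more relative to plate controls, in a single-dose primary screen at 18.75 µM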
* = called active by the depositor; ? = inconclusive; · = no result shown.

SMILES	Peg3 prom inh	KKLEB cytotox	TRPM1 prom inh	Shn3 3UTR inh	CF NFkB block	HIF-2a block
COc1ccc(C)cc1NC(=O)Nc1ccc(C(=O)N2CCCC2)cc1	-97.7	-7.5	-26.9	-14.0	3.9	-160.4
OC[C@@H]1[C@@H](c2ccc(Cl)cc2)C(c2ccc(F)cc2)=NN1c1ccccc1	84.7*	-7.3	10.0	21.9	13.7	10.6
COc1ccc(-c2cn(-c3ccc(OC)cc3)c3[n+]2-c2ccccc2CC3)cc1	38.5	1.9	69.1*	?	-7.0	4.4
COc1ccc(-c2nc(CS(=O)CC(=O)NCc3ccco3)c(C)o2)cc1 (configuration not stated)	-17.0	3.5	18.2	1.2	-4.0	-9.1
CN(C)c1ccc(C(=S)Nc2ccccc2)cc1	-76.7	-4.1	-18.7	-43.3	2.2	-51.5
O=S(=O)(Nc1cc(C(F)(F)F)ccc1N1CCOCC1)c1ccccc1	2.7	2.1	5.7	7.8	8.4	13.4
Cc1ncnc(N)c1CCCNc1ccccc1	-11.4	3.7	-5.5	3.8	-1.2	19.8
Cc1ccc(C(=O)Nc2nnc(SCC(=O)N3CCCc4ccccc43)s2)cc1	0.4	-97.4*	32.2	-11.1	2.6	33.5
CSc1ccc(CN(C)C(=O)c2cccc(S(=O)(=O)N3CCN(Cc4ccccc4)CC3)c2)cc1	10.6	1.8	28.0	88.2*	13.3	9.2
COc1cc(C2C(C#N)=C(C)NC3=C2C(=O)c2ccccc23)cc(OC)c1OC (configuration not stated)	23.4	-21.7	76.6*	36.4	28.3	-4.1
COCCCN(Cc1cc(OC)c(OC)c(OC)c1)C(=S)Nc1cccc(Cl)c1	13.2	6.3	·	81.8*	7.8	4.3
COc1ccc(S(=O)(=O)N2CCOCC2)cc1C(=O)Nc1ccc(N2CCCCCC2)cc1	7.0	-8.3	-1.2	80.9	-4.6	0.1
CC(S(=O)(=O)c1ccccc1)S(=O)(=O)c1ccccc1	-5.2	-8.4	·	15.7	-8.4	5.6
CCCC(=O)NC1=C(Cl)C(=O)c2ccccc2C1=O	97.9*	15.6	101.4*	90.5*	17.4	94.8*
O=Cc1ccc(OCc2cccc(C(F)(F)F)c2)cc1O	-0.2	8.2	0.9	4.2	17.5	-106.9
NC(=S)NN=C1CSSC1	44.3	2.9	·	32.1	70.3*	-1.5
O=C(O)c1cccc(Oc2ccc(C(=O)O)c([N+](=O)[O-])c2)c1	6.3	8.7	-6.2	7.2	-10.7	8.4
Cc1ccc(CNC(=O)Cn2cnc3c(OCc4ccccc4)ncnc32)o1	16.7	-10.5	0.7	1.2	-6.5	-4.9
CCCCCCSc1ccc(-c2nc3cnccn3c2NC2CCCCC2)cc1	·	·	·	·	·	-1.1
O=C(Nc1ccc2c(c1)OCCO2)c1ccc(NC(=O)C2CCCO2)cc1 (configuration not stated)	-66.5	-6.3	10.5	14.7	14.0	57.7*
O=S(=O)(c1ccc(Cl)cc1)n1ccc2cccnc21	20.4	-15.8	0.8	97.8*	16.1	21.8
COC(=O)C1=C(C)N(Cc2ccccc2)C(=NCc2ccc(OC)cc2)N[C@H]1c1cccc(F)c1	101.8*	-7.3	?	?	31.9	-2.7
CCn1c(SCC(=O)NC2CCCCC2)nc2c(c1=O)SCC2	-2.7	-11.5	0.0	16.8	3.9	6.0
CCOc1ccc2nc(SC3CC(=O)N(c4ccc(C)cc4)C3=O)sc2c1 (configuration not stated)	88.8*	-15.1	-50.5	95.6*	5.0	-142.1
CC[N+](CC)(CC)CCOc1cccc(OCC[N+](CC)(CC)CC)c1OCC[N+](CC)(CC)CC	-2.3	11.6	4.6	-69.7	-22.7	4.2
SMILES	Peg3 prom inh	KKLEB cytotox	TRPM1 prom inh	Shn3 3UTR inh	CF NFkB block	HIF-2a block
Cc1csc(NC(=O)c2cc3c(s2)CCCC3)n1	-39.9	-28.7	5.1	24.8	-5.2	-3.3
O=[N+]([O-])c1ccc(/C=N/Nc2nc(-c3ccccc3)c3cc(Br)ccc3n2)o1	62.5*	3.2	8.3	12.9	-22.2	4.7
c1ccc(-c2nnsc2-c2ncc[nH]2)cc1	-0.9	-2.6	2.5	-5.6	-1.1	12.0
COc1cccc2c1C(=O)c1c(O)c3c(c(O)c1C2=O)C[C@@](O)(C(=O)CO)C[C@@H]3OC1CC(N)C(O)C(C)O1 (some centres not stated)	95.8*	-28.0	59.9	87.2*	9.7	-2.3
CC(=O)N1CC(C)Sc2ccc(S(=O)(=O)NCc3ccc(Cl)cc3)cc21 (configuration not stated)	12.5	-10.3	13.8	47.1	-7.5	6.1
CCOC(=O)Cn1c(S(=O)(=O)Cc2ccc(F)cc2)nc(-c2ccccc2)c1-c1ccccc1	23.4	0.1	-0.1	54.8	14.4	5.7
CCCN(CCO)CCCc1ccccc1	9.0	1.9	8.1	9.3	1.8	8.9
COC(=O)C[C@@H]1C=C[C@@H](NC(=O)c2ccccc2F)[C@@H](CO)O1	·	·	·	·	·	8.7
O=C(O)c1ccc(Sc2nnnn2-c2ccccc2)c([N+](=O)[O-])c1	-2.2	-8.2	1.8	3.1	4.0	8.6
CC1(C)C(=O)N(c2ccccc2)C1c1ccccc1O (configuration not stated)	52.5*	-10.8	1.2	-5.7	18.2	35.8
Cc1cccc(C)c1NC(=O)c1cc(S(=O)(=O)N2CCc3ccccc32)cn1C	6.4	-12.4	5.9	-6.3	5.2	12.8
O=C(/C=C/c1cccs1)c1ccco1	16.3	-5.2	2.3	3.1	-2.8	5.5
COc1cccc2c1C(=O)C=C(C)C2=O	15.5	6.2	?	60.0	57.7*	9.4
COc1cc(NC(=O)c2cc3c(C)nc4ccccc4c3o2)cc(OC)c1OC	56.1*	13.0	-5.6	16.6	-45.2	-11.4
COc1cc(NC(=O)c2cc(-c3ccccc3)nc3c2cnn3C(C)C)cc(OC)c1OC	46.9	-6.0	8.2	58.5	30.4	8.7
COc1cc(OC)c2c(-c3cccc(-c4ccc(CO)cc4)c3)cc(=O)oc2c1	16.1	-15.1	77.2*	10.3	57.1*	19.5
COc1cc(C)c(C(=O)CC(=O)c2c(C)cc(OC)cc2C)c(C)c1	50.3*	-5.8	·	84.1	9.3	23.4
CCCc1cc(=O)c2ccc(OC/C(C)=N/O)cc2o1	5.7	3.3	3.3	-1.9	-7.3	-7.0
CCN(CC)S(=O)(=O)c1ccc(N2CC(C(=O)NCCc3c[nH]c4ccccc34)CC2=O)cc1 (configuration not stated)	2.8	0.3	11.4	0.2	5.6	27.4
